PubChem BioAssay (NCI)
The panel holds about 83,000 compounds, 20% with a hit somewhere; the sample as a whole holds those more often.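 Note: values are percent growth. 100 is the growth of untreated cells, values between 100 and 0 indicate rising inhibition; between -100 and 0 indicates cell death.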 Unmarked numbers belong to inactive results. Active and inactive are the calls of the source. The calls were made as follows: active = growth percent below 10; inactive = the rest.

Experiments:
Assay in all cases: NCI-60 one-dose screen, 48 h (100 = growth as untreated, 0 = no growth, -100 = all killed)
Conditions in all cases: 10 µM
EKVX NSCLC = system: EKVX NSCLC
SN12C renal = system: SN12C renal
UO-31 renal = system: UO-31 renal
TK-10 renal = system: TK-10 renal
ACHN renal = system: ACHN renal
CAKI-1 renal = system: CAKI-1 renal
CCRF-CEM leukemia = system: CCRF-CEM leukemia
MOLT-4 leukemia = system: MOLT-4 leukemia
SR leukemia = system: SR leukemia
OVCAR-8 ovarian = system: OVCAR-8 ovarian
OVCAR-5 ovarian = system: OVCAR-5 ovarian
OVCAR-4 ovarian = system: OVCAR-4 ovarian
SK-OV-3 ovarian = system: SK-OV-3 ovarian
IGROV1 ovarian = system: IGROV1 ovarian
OVCAR-3 ovarian = system: OVCAR-3 ovarian
HS 578T breast = system: HS 578T breast
T-47D breast = system: T-47D breast
RPMI-8226 leukemia = system: RPMI-8226 leukemia
NCI/ADR-RES ovarian = system: NCI/ADR-RES ovarian

Compound | growth (EKVX NSCLC) | growth (SN12C renal) | growth (UO-31 renal) | growth (TK-10 renal) [%] | growth (ACHN renal) | growth (CAKI-1 renal) | growth (CCRF-CEM leukemia) | growth (MOLT-4 leukemia) | growth (SR leukemia) | growth (OVCAR-8 ovarian) | growth (OVCAR-5 ovarian) | growth (OVCAR-4 ovarian) [%] | growth (SK-OV-3 ovarian) | growth (IGROV1 ovarian) | growth (OVCAR-3 ovarian) | growth (HS 578T breast) | growth (T-47D breast) | growth (RPMI-8226 leukemia) | growth (NCI/ADR-RES ovarian)
COc1cccc(-c2cc(-c3cccc(NS(C)(=O)=O)c3)nc(N)c2C#N)c1O | 32.6% | 50.7% | 15.3% | 71.3 | 43.3% | -11.9% (active) | 12.3% | 35% | 24.6% | 42.4% | 84.1% | 52.8 | 27.2% | 91.2% | -16% (active) | 52.8% | 52% | – | –
COc1cc(C(=C2O[C@@H]([C@H]3COC(C)(C)O3)[C@H]3OC(C)(C)O[C@@H]23)c2cc(OC)c(OC)c(OC)c2)cc(OC)c1OC | 98.5% | 92.9% | 95.8% | 111 | 99.8% | 107% | 103% | 99.8% | 90.6% | 108% | 90.8% | 108 | 116% | 137% | 112% | – | 95.7% | 88.1% | 91.7%
CCCCCCNC(=O)Oc1ccc(/C(=C(/CC)Cc2ccccc2)c2ccc(OCCN3CCCCC3)cc2)cc1 | 85.1% | 80.7% | 60.4% | 93.7 | 100% | 96.9% | 66.7% | 55.2% | 0.769% (active) | 81.6% | 94% | 69.9 | 86.3% | 91.1% | 87.8% | 83.5% | 51.3% | 68.2% | 81.8%
CCN(CCCCCCCCCCN1CC(=O)N(CCCCCCCCCCN(CC)Cc2ccccc2OC)CC1=O)Cc1ccccc1OC | -0.258% (active) | 9.4% (active) | -74.8% (active) | 10.1 | 3.48% (active) | -12.8% (active) | -25.5% (active) | -32.7% (active) | -61.3% (active) | -77.1% (active) | 8.29% (active) | 10.2 | -38.5% (active) | -66.3% (active) | -62.6% (active) | – | -66.5% (active) | -70.2% (active) | -32.9% (active)
O=C(Nc1nc(-c2ccccc2Cl)cs1)c1cc(-c2ccc(Cl)cc2)nc2ccc(Cl)cc12 | 73.9% | 30.3% | 28.4% | 98.4 | 36.9% | 81.7% | 28.4% | 18.4% | 12.9% | 1.38% (active) | 102% | 44 | 82% | 24.4% | 2.87% (active) | 14.9% | 64.3% | 14% | 2.23% (active)
O=C1C(c2ccccc2)C2C=CC(C2)N1O (stereo not given) | 101% | 102% | 68% | 101 | 107% | 106% | 82.6% | 92.5% | 105% | 104% | 119% | 116 | 106% | 108% | 112% | 105% | 92.1% | 81% | 112%
CCOC(=O)C1CCc2c(ccc3ccccc23)N1CCC#N (stereo not given) | 92.8% | 98.7% | 74.9% | 116 | 115% | 80.2% | 89.2% | 77.9% | 63% | 107% | 107% | – | – | 93.5% | 115% | 99.9% | 97.5% | 104% | 82%
O=C(CC(c1ccccc1)N1CCOCC1)c1ccccc1 (stereo not given) | 89.3% | 88.5% | 75.7% | 99.7 | 103% | 98.8% | 79.6% | 82.3% | -32.7% (active) | 96.6% | 79.3% | 98.3 | 104% | 97.4% | 94.7% | – | – | 5.15% (active) | 91.2%
CC(C)=NNc1ncnc2c1ncn2C1OC(CO)C(O)C1O (stereo not given) | 43.7% | 20.5% | -3.29% (active) | 57.5 | 12.3% | -19% (active) | 35.9% | 56.4% | 14.4% | 25.7% | 49.2% | 26.4 | 4.34% (active) | 64.5% | 3.84% (active) | -2.14% (active) | – | – | –
O=C(Cc1csc2nc(-c3ccc(Cl)cc3)cn12)N/N=C/c1ccccc1O | 32.2% | 61% | 27.2% | 57.1 | 26.4% | 34.5% | 20.2% | 10.5% | -11.5% (active) | 41.6% | 58.2% | 43.2 | 52.7% | 11.7% | 13.9% | – | 57.7% | 23.6% | 41.3%
COc1ccc(/C(=C2/O[C@@H]([C@H]3COC(C)(C)O3)[C@H]3OC(C)(C)O[C@@H]23)c2cc(OC)c(OC)c(OC)c2)cc1O | 101% | 84.5% | 123% | 117 | 49.5% | 111% | 60.8% | 60.5% | -13.6% (active) | 96.1% | 92.9% | 106 | 90.1% | 92.6% | 58.3% | – | 115% | 36.4% | -10.5% (active)
CS(=O)(=O)Nc1cccc(-c2cc(-c3ccccc3Cl)c(C#N)c(N)n2)c1 | 27% | 51.6% | 26% | 63.5 | 46.8% | 16.1% | 20.6% | 24.6% | 23.9% | 44% | 56.3% | 47.1 | 22% | 51.4% | -29.3% (active) | -1.53% (active) | 36.9% | – | –
O=C1/C(=C/c2ccc(Cl)cc2)SC(=Nc2ccc(Cl)cc2)N1Cc1nc2ccccc2[nH]1 | 64.5% | 79.3% | 37.5% | 104 | 91.9% | 8.38% (active) | 62.6% | 57.3% | 46.6% | 66.9% | 107% | – | 97.6% | 64.8% | 81.6% | 114% | 78.1% | – | –
O=C(CSSCC(=O)c1ccc(Cl)cc1)c1ccc(Cl)cc1 | 91.4% | 79.1% | 86.4% | 41.3 | 82.1% | 96.5% | 15.3% | 13.9% | 18.7% | 47.8% | 60.1% | 85.8 | 60% | 78.9% | 78.4% | – | 74.8% | 24.9% | -13% (active)
Nc1nc(N=Nc2ccc(O)cc2)cc(=O)[nH]1 | 91.4% | 101% | 93.6% | 120 | 105% | 91.4% | 97.5% | 104% | 94.3% | 97.2% | 104% | – | 104% | 109% | 125% | 108% | 95.7% | 106% | 94.6%
Nc1ccc2c(c1)Cc1cc(N)c(Br)cc1-2 | 46.8% | 113% | 76.9% | 138 | 87% | 86.6% | 82.1% | 94.1% | – | 102% | 113% | – | 101% | 116% | 115% | 76.7% | 78.5% | – | 90.2%
O=C(NN1C(=O)CSC1c1ccc(Cl)cc1)c1cccnc1 (stereo not given) | 95.2% | 131% | 72.2% | 107 | 113% | 98.2% | 99.5% | – | – | 99.7% | 86.7% | 118 | 106% | 112% | 121% | – | 102% | 74.8% | 91.4%
COc1ccc(Cl)cc1C(=O)Nc1nc2ccc(Cl)cc2s1 | 76.2% | 91.7% | 58.2% | 127 | 85.9% | 84.4% | 86.4% | 95.6% | 87.7% | 88.9% | 124% | – | 91.9% | 65.9% | 103% | 102% | 47.2% | 80.5% | 102%
